Activity calls are given as the source filed them.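 How the source made its calls: active means peak inhibition of the KCNQ2 potassium channel above 30% at some tested dose, plus a fitted dose response curve; inactive means no inhibition at any dose, or no curve.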
Each molecule was assayed against Potassium voltage-gated channel subfamily KQT member 2 (Rattus norvegicus) (UniProt O88943) (assay: rat KCNQ2 channel inhibition, SAR follow-up, selectivity assay for KCNK9 inhibitor project, cell-based, FluxOR thallium flux, CRC set 2 (AID 588800)). Settings: KCNQ2-expressing cells; series mostly up to 30 µM.
Potassium voltage-gated channel subfamily KQT member 2 (Rattus norvegicus), sequence (O88943 whole entry, looked up): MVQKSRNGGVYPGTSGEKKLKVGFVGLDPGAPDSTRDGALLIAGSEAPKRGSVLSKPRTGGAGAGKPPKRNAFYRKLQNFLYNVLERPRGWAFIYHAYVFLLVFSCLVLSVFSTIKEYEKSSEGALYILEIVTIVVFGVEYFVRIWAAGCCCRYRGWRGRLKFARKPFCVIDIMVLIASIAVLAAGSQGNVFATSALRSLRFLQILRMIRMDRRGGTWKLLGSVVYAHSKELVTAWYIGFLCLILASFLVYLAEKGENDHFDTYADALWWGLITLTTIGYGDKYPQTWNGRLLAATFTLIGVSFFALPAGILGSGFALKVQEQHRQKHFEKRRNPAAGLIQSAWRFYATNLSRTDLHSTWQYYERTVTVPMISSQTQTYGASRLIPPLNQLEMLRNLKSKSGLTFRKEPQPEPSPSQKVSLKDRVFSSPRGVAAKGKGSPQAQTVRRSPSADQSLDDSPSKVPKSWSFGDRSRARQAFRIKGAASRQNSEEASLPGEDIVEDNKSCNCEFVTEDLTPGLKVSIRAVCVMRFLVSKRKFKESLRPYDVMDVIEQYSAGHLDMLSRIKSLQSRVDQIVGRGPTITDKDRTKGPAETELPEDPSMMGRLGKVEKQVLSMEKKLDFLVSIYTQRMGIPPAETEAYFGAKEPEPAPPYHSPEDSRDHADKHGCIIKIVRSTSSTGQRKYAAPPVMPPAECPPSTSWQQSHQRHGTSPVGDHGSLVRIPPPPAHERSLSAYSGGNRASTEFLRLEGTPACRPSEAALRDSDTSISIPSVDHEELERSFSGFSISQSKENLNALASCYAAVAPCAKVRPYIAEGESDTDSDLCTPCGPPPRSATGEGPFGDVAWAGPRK

outcome, inactive:
Cc1cccc(C(=O)Nc2cccc(NC(=O)C3CCCCC3)c2)c1, O=C(Nc1ccccc1Cl)c1cccc(NC(=O)C2CCCC2)c1, CCOc1ccccc1NC(=O)c1cccc(NC(=O)c2ccccc2)c1, O=C(Nc1cccc(NC(=O)c2ccccn2)c1)c1ccccc1, COc1ccccc1NC(=O)c1cccc(NC(=O)C2CCCC2)c1, COc1cccc(OC)c1C(=O)Nc1cccc(NC(=O)c2cccc(C)c2)c1, Cc1ccc(-c2n[nH]c(=S)n2C(C)C2CC3CCC2C3)cc1 (stereo not given), CC(C1CC2CCC1C2)n1c(-c2ccccc2Cl)n[nH]c1=S (stereo not given), COc1ccccc1C(=O)Nc1cccc(NC(=O)c2ccccc2)c1, CC(C1CC2CCC1C2)n1c(-c2ccoc2)n[nH]c1=S (stereo not given), CCOc1ccccc1NC(=O)c1cccc(NC(=O)c2cccc(C)c2)c1, CCOc1ccccc1C(=O)Nc1cccc(NC(=O)c2ccccc2C(F)(F)F)c1, Cc1ccccc1-c1n[nH]c(=S)n1C(C)C1CC2CCC1C2 (stereo not given), COc1cccc(C(=O)Nc2cccc(NC(=O)c3cccc(C)c3)c2)c1, Cc1cccc(C(=O)Nc2cccc(NC(=O)c3ccc(N(C)C)cc3)c2)c1, Cc1cccc(C(=O)Nc2cccc(NC(=O)c3cccc(Cl)c3)c2)c1, COc1ccc(C(=O)Nc2cccc(NC(=O)c3cccc(C)c3)c2)cc1, Cc1cccc(C(=O)Nc2cccc(NC(=O)c3cccs3)c2)c1, Cc1cccc(C(=O)Nc2cccc(NC(=O)c3ccncc3)c2)c1, CCOc1ccccc1NC(=O)c1cccc(NC(=O)C2CCCCC2)c1, O=C(Nc1cccc(NC(=O)c2ccco2)c1)c1ccccc1, CC(C)n1c(-c2ccco2)n[nH]c1=S, Cc1cccc(C(=O)Nc2cccc(NC(=O)c3cccc(C(F)(F)F)c3)c2)c1, COc1ccccc1C(=O)Nc1cccc(NC(=O)c2ccccc2C(C)C)c1, CCOc1ccccc1NC(=O)c1cccc(NC(=O)C2CCOC2)c1 (stereo not given), O=C(Nc1cccc(NC(=O)C2CCCCC2)c1)c1ccccc1, O=C(Nc1cccc(NC(=O)c2cccc(F)c2)c1)c1ccccc1, CCOc1ccccc1NC(=O)c1cccc(NC(=O)C2CCCO2)c1 (stereo not given), CCOc1ccccc1NC(=O)c1cccc(NC(=O)c2ccc(C(F)(F)F)cc2)c1, CCOc1ccccc1NC(=O)c1cccc(NC(=O)c2cccc(C(F)(F)F)c2)c1, O=C(Nc1cccc(NC(=O)c2ccccc2C(F)(F)F)c1)c1ccccc1, Cc1cccc(C(=O)Nc2cccc(NC(=O)c3ccccc3)c2)c1, CCOc1ccccc1NC(=O)c1cccc(NC(=O)c2ccc(Cl)cc2)c1, O=C(Nc1cccc(NC(=O)c2ccccc2)c1)c1ccccc1, CC(C1CC2CCC1C2)n1c(-c2ccco2)n[nH]c1=S (stereo not given)

From PubChem BioAssay AID588800 (Johns Hopkins Ion Channel Center, 2011)
